Inconclusive results are not listed. Activity calls are given as the source filed them. How the source made its calls: active means hit-call score of the fitted dose curve at least 0.9, where 1 is the maximum; inconclusive means response in the unintended direction; inactive means score below 0.9.

Read-out in this test: xenobiotic metabolism (CYP1A1), CYP1A1 (gene 1543)
The test is described as follows: CLD_CYP1A1_24hr: CellzDirect (CLD) Gene Expression Assay for xenobiotic metabolism (CYP1A1) at 24 hours (AID 2283673). As to the method:
CLD_24hr is a cell-based, multiplexed-readout assay that uses hepatocyte, a human liver primary cell, with measurements taken at 24 hours after chemical dosing in a 96-well plate.CLD_CYP1A1_24hr is one of 16 assay component(s) measured or calculated from the CLD_24hr assay. It is designed to make measurements of mRNA induction, a form of inducible reporter, as detected with chemiluminescence signals by Quantitative Nuclease Protection Assay (qNPA) technology.Data from the assay component CLD_CYP1A1_24hr was analyzed at the endpoint, CLD_CYP1A1_24hr, in the positive analysis fitting direction relative to DMSO as the negative control and baseline of activity. Using a type of inducible reporter, gain-of-signal activity can be used to understand changes in the reporter gene as they relate to the gene CYP1A1. Furthermore, this assay endpoint can be referred to as a primary readout. To generalize the intended target to other relatable targets, this assay endpoint is annotated to the cyp intended target family, where subfamily is xenobiotic metabolism.
Human hepatocyte cultures were treated daily for two consecutive days with fresh dosing solutions containing appropriate concentrations of the 320 ToxCast chemicals (chemical identities were blinded to CellzDirect and other ToxCast collaborators), vehicle control (0.2% DMSO), and positive control inducers as summarized in Table 1. Due to the large number of treatment groups and chemicals examined, the ToxCast chemicals were divided into two groups (spanning two independent cultures of hepatocytes from separate donor preparations (Hu778: ToxCast plates 1 and 2; Hu776: ToxCast plates 3 and 4). Each preparation of human hepatocyte cultures was treated with respective vehicle control, medium only control, set of six positive controls/reference chemicals for the five hepatic receptor pathways, and a subset of eight of the ToxCast chemicals (indoxacarb, pyrithiobac-sodium, norflurazon, cyhalofop-butyl, methomyl, thiram, acetochlor, and propiconazole). These replicate data, coupled with internal replicates designed within the blinded ToxCast chemical library, provided additional data to evaluate interindividual differences between hepatocyte preparations and their potential impact on chemical profiles.Cell morphology and integrity were evaluated using phase-contrast microscopy as an indicator of hepatocyte cell health (Tyson & Green, 1987). Cultures for each treatment group (i.e., media, vehicle [0.2% DMSO], positive control inducers [multiple concentrations], and the ToxCast chemicals [multiple concentrations]) were observed and cell morphology was assessed relative to vehicle control cultures at each harvest time point (0, 6, 24, or 48 h). […] Images were evaluated at the conclusion of the study to assess changes in cell integrity and account for the effects of chemical exposure on uncharacteristic changes in concentration-dependent gene expression profiles. The results from these determinations of apparent cytotoxicity were annotated (yes/no) alongside the corresponding qNPA data for reference.At the conclusion of each treatment period, hepatocyte cultures (96-well) were washed with 1 volume of HBSS, lysed by addition of 25 ul ArrayPlate lysis buffer (HTG, Tucson, AZ), and 70 ul/well of Denaturation Oil, denatured by incubation at 95C for 10 min, and frozen at approximately -70C until analysis by nuclease protection assay (qNPA) (Roberts et al., 2007). For qNPA analysis, cell lysates were thawed at 50C for approximately 30 min, qNPA probes were added, and samples were incubated at 95C for 10 min to begin the detection process by denaturing the target RNA, dissociating the duplexes and secondary structure hybridization. At the conclusion of the hybridization period, S1 nuclease reagent was added to each sample to digest all nonprotected nucleotides at 50C for 60-90 min. […]
As for `CC(C)N(C(=O)SCC(Cl)=C(Cl)Cl)C(C)C`, the result was inactive.

With `C[Si](Cn1cncn1)(c1ccc(F)cc1)c1ccc(F)cc1`, the AC50 is 2.21 µM (active).

Consider `O=[N+]([O-])c1cc(C(F)(F)F)c(Cl)c([N+](=O)[O-])c1Nc1ncc(C(F)(F)F)cc1Cl`, for which the AC50 was 0.485 µM (active).

With `COc1cccc(C(=O)NN(C(=O)c2cc(C)cc(C)c2)C(C)(C)C)c1C`, the AC50 is 36.4 µM (active).

Take `C=C(C)[C@H]1Cc2c(ccc3c2O[C@@H]2COc4cc(OC)c(OC)cc4[C@@H]2C3=O)O1`: the AC50 is 3.38 µM (active).

`CC1=NNC(=O)N(/N=C/c2cccnc2)C1`: the AC50 is 4.96 µM (active).

Regarding `Cc1ccn2nc(S(=O)(=O)Nc3c(F)cccc3F)nc2n1`, the compound was classed as inactive.

For `C#CC(C)(C)NC(=O)c1cc(Cl)cc(Cl)c1`, the outcome was inactive.

With `N#CSCSC#N`, the outcome was inactive.

`Nc1nc(N)nc(NC2CC2)n1`: the outcome was inactive.

As for `C#CCC1=C(C)C(OC(=O)C2C(C=C(C)C)C2(C)C)CC1=O` (stereo not given), the AC50 was 20 µM (active).

For `Nc1c(Cl)cc([N+](=O)[O-])cc1Cl`, the AC50 is 9.35 µM (active).

On to `CCOP(=S)(OCC)SCCSCC`, for which the AC50 is 2.7 µM (active).

As for `CCCCSP(=O)(SCCCC)SCCCC`, the AC50 is 4.53 µM (active).

For `CCOP(=O)(OCC)Oc1cc(C)nc(C(C)C)n1`, the result was inactive.

Consider `COP(=O)(OC)SCn1c(=O)oc2cc(Cl)cnc21`, for which the outcome was inactive.

In the case of `CC(C1CC1)C(O)(Cn1cncn1)c1ccc(Cl)cc1` (stereo not given), the AC50 is 11.9 µM (active).

`CC(COc1ccc(Oc2ccccc2)cc1)Oc1ccccn1` (stereo not given): the call was inactive.

`CN(C)C(=O)Nc1cccc(C(F)(F)F)c1`: the AC50 is 2.41 µM (active).

`Cc1cc(C2CC2)nc(Nc2ccccc2)n1`: the AC50 is 29.9 µM (active).

For `CCOP(=S)(OCC)Oc1ccc2c(C)c(Cl)c(=O)oc2c1`, the AC50 was 1.89 µM (active).

As for `CCC(=O)Nc1ccc(Cl)c(Cl)c1`, the AC50 is 5.72 µM (active).

With `CSc1nc(NC(C)C)nc(NC(C)C)n1`, the AC50 was 6.14 µM (active).

As to `CCCOc1nn(C(=O)NS(=O)(=O)c2ccccc2C(=O)OC)c(=O)n1C`, the compound was classed as inactive.

Turning to `CCc1cccc(CC)c1N(COC)C(=O)CCl`, the AC50 was 3.06 µM (active).

Take `CCOC(=O)CC(SP(=O)(OC)OC)C(=O)OCC` (stereo not given): the AC50 is 5.29 µM (active).

Regarding `CCCSP(=O)(OCC)Oc1ccc(Br)cc1Cl` (stereo not given), the AC50 was 20 µM (active).

For the compound `CCOP(=S)(OCC)Oc1cc(C)nc(C(C)C)n1`, the AC50 was 6.62 µM (active).

As to `CCNc1nc(Cl)nc(NC(C)(C)C#N)n1`, the compound was called inactive.

As for `CNC(=O)ON=C(C)SC`, the call was inactive.

Consider `COc1ccc(C(=CC(=O)N2CCOCC2)c2ccc(Cl)cc2)cc1OC`, for which the compound was classed as inactive.

For the compound `CCOP(=O)(SC(C)CC)N1CCSC1=O` (stereo not given), the outcome was inactive.

As for `COP(=O)(OC)OC(Br)C(Cl)(Cl)Br` (stereo not given), the outcome was inactive.

For the compound `CC(C)=CC1C(C(=O)OCN2C(=O)C3=C(CCCC3)C2=O)C1(C)C` (stereo not given), the result was inactive.

On to `CSC1=N[C@@](C)(c2ccccc2)C(=O)N1Nc1ccccc1`, for which the AC50 is 3 µM (active).

As for `FC(F)C(F)(F)OCC(Cn1cncn1)c1ccc(Cl)cc1Cl` (stereo not given), the AC50 was 5.2 µM (active).

On to `CN1COCN(Cc2cnc(Cl)s2)C1=N[N+](=O)[O-]`, for which the compound was called inactive.

For `CCc1cccc(C)c1N(C(=O)CCl)C(C)COC` (stereo not given), the AC50 was 4.65 µM (active).

`CC(C)[C@H](C(=O)O[C@H](C#N)c1cccc(Oc2ccccc2)c1)c1ccc(Cl)cc1`: the call was inactive.

With `CCCCN(CC)c1c([N+](=O)[O-])cc(C(F)(F)F)cc1[N+](=O)[O-]`, the AC50 is 8.49 µM (active).

These data come from PubChem BioAssay (EPA / NIEHS).
